Measurements from PubChem BioAssay AID720650 (Broad Institute, 2013).
A number with no mark means an inactive call. Calls of active or inactive are those of the source. No rule for the calls is given here.

Test: Biochemical counterscreen for C difficile toxins, absence of UDPG, inhibitor dose response (AID 720650)
Details: series mostly up to 19.5 µM
`COc1ccc(/C=N/n2c(-c3cc(C)[nH]n3)n[nH]c2=S)cc1OC` gave an AC50 of over 39 µM.
For `CN1CC(=O)N/C1=N\C(=O)Nc1ccc(O)cc1`, the AC50 was “inactive”.
With `Cc1cccc(NC(=O)c2ccc(N3CCOCC3)c([N+](=O)[O-])c2)n1` the AC50 was “inactive”.
With `COc1ccc(/C=C/c2nc3ccccc3n2C)cc1` the AC50 was over 39 µM.
For `Cc1ccc(-c2cc(C(=O)NNC(=O)c3csc(N4CCOCC4)n3)c3ccccc3n2)cc1`, the AC50 was “inactive”.
For `Cc1n[nH]c(=O)nc1Nc1ccc(O)cc1`, the AC50 was 11.8 µM (active).
Molecule `CCNC(=O)C[C@H]1CC[C@@H]2[C@@H](COc3ccc(NC(=O)c4ccc5c(c4)OCO5)cc3C(=O)N2C)O1` has an AC50 of over 39 µM.
With `Nc1ccc(-c2nc3ccc(N)cc3o2)cc1` the AC50 was 12.5 µM (active).
For `CC1CCC/C(=C\c2ccc(O)cc2)C1=O` (stereo unspecified), the AC50 was 7.48 µM (active).
In the case of `O=C(CC(=O)N/N=C/c1ccc(O)cc1)N/N=C/c1ccc(O)cc1`, the AC50 was 9.03 µM (active).
For `O=C(Nc1ccc(O)cc1)c1ccc2c(c1)C(=O)N(Cc1ccco1)C2=O`, the AC50 was 9.58 µM (active).
In the case of `Cc1ccc(NNC(=O)c2ccno2)cc1C`, the AC50 was 0.302 µM (active).
In the case of `O=C1NC(=O)/C(=C/c2ccc(O)cc2)S1`, the AC50 was 8.69 µM (active).
With `CC(=O)Nc1ccc(Oc2nc(-c3ccccn3)nc3ccccc23)cc1` the AC50 was 11 µM (active).
With `CCCNC(=O)C[C@H]1CC[C@@H]2[C@@H](COc3ccc(NC(=O)c4ccc(Cl)cc4)cc3C(=O)N2C)O1` the AC50 was over 39 µM.
For `COc1cc(/C=C/C(=O)OCC(=O)N(C)Cc2ccccc2)ccc1O`, the AC50 was “inactive”.
